Laboratory results: PubChem BioAssay (EPA / NIEHS)
Results filed as inconclusive are left out. Active and inactive are the calls of the source. The calls were made as follows: active = hit-call score of the fitted dose curve at least 0.9, where 1 is the maximum; inconclusive = response in the unintended direction; inactive = score below 0.9.

The molecules below were run against Estrogen receptor (Homo sapiens) (UniProt P03372) (assay: OT_ERa_GFPERaERE_0120: Odyssey Thera (OT) 2-hour HeLa Transcription Induction Assay for Estrogen Receptor (AID 2283382)).
Estrogen receptor (Homo sapiens), sequence (P03372 whole entry, looked up): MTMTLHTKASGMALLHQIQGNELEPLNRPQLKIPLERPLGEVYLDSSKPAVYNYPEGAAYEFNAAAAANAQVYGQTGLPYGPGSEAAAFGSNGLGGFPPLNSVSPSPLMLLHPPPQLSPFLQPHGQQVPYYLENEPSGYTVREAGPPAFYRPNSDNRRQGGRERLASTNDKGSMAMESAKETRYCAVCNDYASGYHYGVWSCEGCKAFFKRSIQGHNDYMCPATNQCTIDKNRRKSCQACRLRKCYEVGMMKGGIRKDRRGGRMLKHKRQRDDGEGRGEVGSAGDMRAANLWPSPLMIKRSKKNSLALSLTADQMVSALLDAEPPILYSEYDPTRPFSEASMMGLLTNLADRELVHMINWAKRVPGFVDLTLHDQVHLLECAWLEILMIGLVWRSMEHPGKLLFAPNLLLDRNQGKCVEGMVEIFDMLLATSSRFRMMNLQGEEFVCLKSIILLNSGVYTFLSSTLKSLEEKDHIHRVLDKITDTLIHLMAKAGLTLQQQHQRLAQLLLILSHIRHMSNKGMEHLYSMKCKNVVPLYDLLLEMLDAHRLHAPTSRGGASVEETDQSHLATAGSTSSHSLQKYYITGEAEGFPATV
In short: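 Two-hour compound treatment of HeLa cells preceded microscopy imaging of an inducible fluorescent reporter. Image-based quantification gave one endpoint, analysed for signal increase relative to DMSO controls.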

Row | SMILES | outcome | AC50
1 | CCN(CC)c1ccccc1 | inactive | 
2 | CO/N=C(/C(=O)OC)c1ccccc1COc1ccccc1C |  | 21.9 µM (active)
3 | O=c1ssc(Cl)c1Cl | inactive | 
4 | CCC(C)(C)c1ccc(O)cc1 |  | 0.619 µM (active)
5 | ClC(Cl)(Cl)c1ccccc1 | inactive | 
6 | CC(C)(C)OOC(C)(C)C | inactive | 
7 | O=C(O)C1C(C(=O)O)C2(Cl)C(Cl)=C(Cl)C1(Cl)C2(Cl)Cl (centres undefined) | inactive | 
8 | Nc1ccc(Cl)cc1 | inactive | 
9 | CCOc1ccc(C(C)(C)COCc2cccc(Oc3ccccc3)c2)cc1 | inactive | 
10 | CCOP(=S)(OCC)SCSCC | inactive | 
11 | O=P1(N(CCCl)CCCl)NCCCO1 (centres undefined) | inactive | 
12 | Cc1ccc([N+](=O)[O-])cc1C | inactive | 
13 | CCCCC(CC)COC(=O)c1c(Br)c(Br)c(Br)c(Br)c1C(=O)OCC(CC)CCCC (centres undefined) | inactive | 
14 | CCCCC(CC)COP(=O)(Oc1ccccc1)Oc1ccccc1 (centres undefined) | inactive | 
15 | CCCCCCCc1ccc(O)cc1 | inactive | 
16 | O=P(Oc1ccccc1)(Oc1ccccc1)Oc1ccccc1 |  | 7.54 µM (active)
17 | CCCCN(CCCC)N=O | inactive | 
18 | CC(C)(C)N(NC(=O)c1ccc(Cl)cc1)C(=O)c1ccccc1 | inactive | 

Row | SMILES | outcome | AC50
19 | ClC1=C(Cl)C2(Cl)C3C(Cl)C(Cl)CC3C1(Cl)C2(Cl)Cl (centres undefined) | inactive | 
20 | CCCCc1ccccc1 | inactive | 
21 | Cc1ccc(N)cc1N | inactive | 
22 | CCOC(=O)c1ccccc1N | inactive | 
23 | CCCCN(CC)C(=O)SCCC | inactive | 
24 | O=[N+]([O-])c1ccc(Cl)c(Cl)c1 | inactive | 
25 | CCNc1nc(Cl)nc(NC(C)(C)C)n1 | inactive | 
26 | O=C(CBr)OCc1ccccc1 | inactive | 
27 | O=NN1CCCC1 | inactive | 
28 | O=S(=O)(c1ccc(O)cc1)c1ccc(O)cc1 |  | 51.9 µM (active)
29 | CCCN(CCC)c1c([N+](=O)[O-])cc(C(C)C)cc1[N+](=O)[O-] | inactive | 
30 | CCCCc1ccc(O)cc1 | inactive | 
31 | CCCCN(CCCC)SN(C)C(=O)Oc1cccc2c1OC(C)(C)C2 | inactive | 
32 | O=P(OCC(Br)CBr)(OCC(Br)CBr)OCC(Br)CBr (centres undefined) | inactive | 
33 | FC(F)(F)c1ccc(Cl)cc1 | inactive | 
34 | OCC1CO1 (centres undefined) | inactive | 
35 | c1nc[nH]n1 | inactive | 
36 | O=S1(=O)OCC2C(CO1)C1(Cl)C(Cl)=C(Cl)C2(Cl)C1(Cl)Cl (centres undefined) | inactive | 

The molecules below were run against Bile acid receptor (Homo sapiens) (UniProt Q96RI1) (assay: OT_FXR_FXRSRC1_0480: Odyssey Thera (OT) 8-hour HEK293T Protein-Complementation Assay for Farnesoid X receptor/SRC-1 Co-activator (AID 2283383)).
Bile acid receptor (Homo sapiens), sequence (Q96RI1 whole entry, looked up): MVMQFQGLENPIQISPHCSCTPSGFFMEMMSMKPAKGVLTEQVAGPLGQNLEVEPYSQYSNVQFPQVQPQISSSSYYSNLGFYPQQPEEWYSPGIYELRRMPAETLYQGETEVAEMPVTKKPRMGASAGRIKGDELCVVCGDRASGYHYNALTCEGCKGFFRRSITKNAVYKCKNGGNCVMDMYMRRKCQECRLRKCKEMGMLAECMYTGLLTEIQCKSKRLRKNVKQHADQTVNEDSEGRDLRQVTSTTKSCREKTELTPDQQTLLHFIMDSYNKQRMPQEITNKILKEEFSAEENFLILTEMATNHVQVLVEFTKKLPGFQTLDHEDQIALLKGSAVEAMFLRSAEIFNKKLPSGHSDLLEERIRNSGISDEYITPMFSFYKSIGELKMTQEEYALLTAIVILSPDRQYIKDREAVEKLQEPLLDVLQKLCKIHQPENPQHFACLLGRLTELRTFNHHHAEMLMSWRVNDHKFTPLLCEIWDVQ
In short: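 Readings were taken 8 h after dosing HEK293T cells in a split-reporter complementation format pairing FXR with SRC-1. Increased fluorescence relative to DMSO-treated wells defined activity.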

Row | SMILES | AC50 | outcome
37 | CO/N=C(/C(=O)OC)c1ccccc1COc1ccccc1C | 13.4 µM (active) | 
38 | CCC(C)(C)c1ccc(O)cc1 | 60.9 µM (active) | 
39 | ClC(Cl)(Cl)c1ccccc1 |  | inactive
40 | CC(C)(C)OOC(C)(C)C |  | inactive
41 | O=C(O)C1C(C(=O)O)C2(Cl)C(Cl)=C(Cl)C1(Cl)C2(Cl)Cl (centres undefined) |  | inactive
42 | CCOc1ccc(C(C)(C)COCc2cccc(Oc3ccccc3)c2)cc1 |  | inactive
43 | CCOP(=S)(OCC)SCSCC | 32.6 µM (active) | 
44 | Cc1ccc([N+](=O)[O-])cc1C |  | inactive
45 | CCCCC(CC)COC(=O)c1c(Br)c(Br)c(Br)c(Br)c1C(=O)OCC(CC)CCCC (centres undefined) |  | inactive
46 | CCCCC(CC)COP(=O)(Oc1ccccc1)Oc1ccccc1 (centres undefined) | 2.85 µM (active) | 
47 | O=P(Oc1ccccc1)(Oc1ccccc1)Oc1ccccc1 | 11.9 µM (active) | 
48 | CCCCN(CCCC)N=O |  | inactive
49 | CC(C)(C)N(NC(=O)c1ccc(Cl)cc1)C(=O)c1ccccc1 | 70.1 µM (active) | 
50 | ClC1=C(Cl)C2(Cl)C3C(Cl)C(Cl)CC3C1(Cl)C2(Cl)Cl (centres undefined) |  | inactive
51 | CCCCc1ccccc1 |  | inactive
52 | Cc1ccc(N)cc1N |  | inactive
53 | CCCCN(CC)C(=O)SCCC |  | inactive
54 | O=[N+]([O-])c1ccc(Cl)c(Cl)c1 |  | inactive
55 | CCNc1nc(Cl)nc(NC(C)(C)C)n1 |  | inactive
56 | O=C(CBr)OCc1ccccc1 |  | inactive
57 | O=NN1CCCC1 |  | inactive
58 | O=S(=O)(c1ccc(O)cc1)c1ccc(O)cc1 |  | inactive
59 | CCCCc1ccc(O)cc1 |  | inactive
60 | O=P(OCC(Br)CBr)(OCC(Br)CBr)OCC(Br)CBr (centres undefined) | 11.4 µM (active) | 
61 | c1nc[nH]n1 |  | inactive
62 | O=S1(=O)OCC2C(CO1)C1(Cl)C(Cl)=C(Cl)C2(Cl)C1(Cl)Cl (centres undefined) | 49.3 µM (active) | 

Each molecule was assayed against Bile acid receptor (Homo sapiens) (UniProt Q96RI1) (assay: OT_FXR_FXRSRC1_1440: Odyssey Thera (OT) 24-hour HEK293T Protein-Complementation Assay for Farnesoid X receptor/SRC-1 Co-activator (AID 2283384)).
In short: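 Single endpoint, analysed for increased fluorescence against DMSO controls. HEK293T cells carrying FXR and SRC-1 linked to complementary reporter halves were exposed to chemicals for 24 h before reading.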

Row | SMILES | outcome | AC50
63 | CCN(CC)c1ccccc1 | inactive | 
64 | CO/N=C(/C(=O)OC)c1ccccc1COc1ccccc1C |  | 12.4 µM (active)
65 | O=c1ssc(Cl)c1Cl |  | 11.4 µM (active)
66 | CCC(C)(C)c1ccc(O)cc1 | inactive | 
67 | ClC(Cl)(Cl)c1ccccc1 | inactive | 
68 | O=C(O)C1C(C(=O)O)C2(Cl)C(Cl)=C(Cl)C1(Cl)C2(Cl)Cl (centres undefined) | inactive | 
69 | CCOP(=S)(OCC)SCSCC | inactive | 
70 | Cc1ccc([N+](=O)[O-])cc1C | inactive | 
71 | CCCCC(CC)COC(=O)c1c(Br)c(Br)c(Br)c(Br)c1C(=O)OCC(CC)CCCC (centres undefined) | inactive | 
72 | CCCCC(CC)COP(=O)(Oc1ccccc1)Oc1ccccc1 (centres undefined) | inactive | 
73 | O=P(Oc1ccccc1)(Oc1ccccc1)Oc1ccccc1 | inactive | 
74 | CC(C)(C)N(NC(=O)c1ccc(Cl)cc1)C(=O)c1ccccc1 | inactive | 
75 | Cc1ccc(N)cc1N | inactive | 
76 | CCOC(=O)c1ccccc1N | inactive | 
77 | CCCCN(CC)C(=O)SCCC | inactive | 
78 | O=[N+]([O-])c1ccc(Cl)c(Cl)c1 | inactive | 
79 | CCNc1nc(Cl)nc(NC(C)(C)C)n1 | inactive | 
80 | O=NN1CCCC1 | inactive | 
81 | CCCCc1ccc(O)cc1 |  | 67.9 µM (active)
82 | O=P(OCC(Br)CBr)(OCC(Br)CBr)OCC(Br)CBr (centres undefined) |  | 29 µM (active)
83 | OCC1CO1 (centres undefined) | inactive | 
84 | O=S1(=O)OCC2C(CO1)C1(Cl)C(Cl)=C(Cl)C2(Cl)C1(Cl)Cl (centres undefined) |  | 50 µM (active)
